Source: the supplement of paper PMC8728848
Many of the other results were omitted from the sample, so the strongest signals are more common in it than they were.

How the values were obtained:
Experiment in all cases: glycan array binding signal (z-score within array); higher = stronger binding
Conditions in all cases: glycan notation: IUPAC condensed, linker removed
[1] = target: Neu5Ac(a2-3)[GalNAc(b1-4)]Gal(b1-4)Glc
How it was run: (§1)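 The Consortium for Functional Glycomics database supplied 3228 glycan arrays, of which those lacking an available protein sequence were dropped. The binding signal, a within-array Z-score, was averaged across arrays of the same protein sequence and across linkers. Negative scores can be read as non-binding.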

[2] = target: Neu5Ac(a2-6)Gal(b1-4)GlcNAc(b1-3)Gal(b1-3)GlcNAc
How it was run: as §1

[3] = target: Neu5Ac(a2-6)Gal(b1-4)GlcNAc(b1-3)Gal(b1-4)GlcNAc
How it was run: as §1

[4] = target: Neu5Ac(a2-6)Gal(b1-4)GlcNAc(b1-3)Gal(b1-4)[Fuc(a1-3)]GlcNAc(b1-3)Gal(b1-4)[Fuc(a1-3)]GlcNAc
How it was run: as §1

[5] = target: Neu5Ac(a2-8)Neu5Ac(a2-3)[Gal(b1-3)GalNAc(b1-4)]Gal(b1-4)Glc
How it was run: as §1

[6] = target: Neu5Ac(a2-8)Neu5Ac(a2-8)Neu5Ac(a2-3)[GalNAc(b1-4)]Gal(b1-4)Glc
How it was run: as §1

Neu5Gc(a2-6)GalNAc = target: Neu5Gc(a2-6)GalNAc
How it was run: as §1

[7] = target: Neu5Gc(b2-6)Gal(b1-4)GlcNAc
How it was run: as §1

[8] = target: Fuc(a1-2)[Gal(a1-3)]Gal(b1-4)GlcNAc(b1-3)Gal(b1-4)Glc
How it was run: as §1

[9] = target: Fuc(a1-3)[Gal(b1-4)]GlcNAc(b1-3)Gal(b1-4)Glc
How it was run: as §1

Gal(b1-4)Glc = target: Gal(b1-4)Glc
How it was run: as §1

[10] = target: Gal(b1-4)GlcNAc(b1-2)Man(a1-3)[Gal(b1-4)GlcNAc(b1-2)Man(a1-6)]Man(b1-4)GlcNAc(b1-4)[Fuc(a1-6)]GlcNAc
How it was run: as §1

[11] = target: Gal(b1-4)GlcNAc(b1-2)Man(a1-3)[Gal(b1-4)GlcNAc(b1-2)Man(a1-6)][GlcNAc(b1-4)]Man(b1-4)GlcNAc(b1-4)[Fuc(a1-6)]GlcNAc
How it was run: as §1

Glc(a1-4)Glc = target: Glc(a1-4)Glc
How it was run: as §1

[12] = target: Glc(a1-6)Glc(a1-4)Glc(a1-4)Glc
How it was run: as §1

[13] = target: Glc(a1-6)Glc(a1-6)Glc(a1-6)Glc(a1-6)Glc(a1-6)Glc(a1-6)Glc(a1-6)Glc
How it was run: as §1

[14] = target: GlcA(b1-3)Gal(b1-4)GlcNAc(b1-3)Gal(b1-4)Glc
How it was run: as §1

[15] = target: GlcNAc(a1-4)Gal(b1-3)[Fuc(a1-2)]Gal
How it was run: as §1

[16] = target: GlcNAc(b1-2)[GlcNAc(b1-4)]Man(a1-3)[GlcNAc(b1-2)[GlcNAc(b1-4)][GlcNAc(b1-6)]Man(a1-6)][GlcNAc(b1-4)]Man(b1-4)GlcNAc(b1-4)GlcNAc
How it was run: as §1

[17] = target: GlcNAc(b1-4)GlcNAc(b1-4)GlcNAc
How it was run: as §1

[18] = target: HexA(a1-3)GalNAc4S(b1-4)IdoA(a1-3)GalNAc4S(b1-4)IdoA(a1-3)GalNAc4S(b1-4)IdoA(a1-3)GalNAc4S(b1-4)IdoA(a1-3)GalNAc4S(b1-4)IdoA(a1-3)GalNAc4S(b1-4)IdoA(a1-3)GalNAc4S
How it was run: as §1

[19] = target: Man(a1-2)Man(a1-3)[Man(a1-2)Man(a1-6)[Man(a1-3)]Man(a1-6)]Man(b1-4)GlcNAc(b1-4)GlcNAc
How it was run: as §1

[20] = target: Man(a1-2)Man(a1-3)[Man(a1-3)[Man(a1-6)]Man(a1-6)]Man(b1-4)GlcNAc(b1-4)GlcNAc
How it was run: as §1

[21] = target: Man(a1-3)[Man(a1-6)]Man(a1-6)[Man(a1-3)]Man
How it was run: as §1

[22] = target: Neu4Ac5Ac(a2-3)Gal(b1-4)Glc
How it was run: as §1

[23] = target: Neu5Ac(a2-3)Gal(b1-4)[Fuc(a1-3)]GlcNAc6S(b1-3)Gal(b1-4)Glc
How it was run: as §1

[24] = target: Neu5Ac(a2-6)Gal(b1-3)GlcNAc(b1-3)[Fuc(a1-3)[Gal(b1-4)]GlcNAc(b1-6)]Gal(b1-4)Glc
How it was run: as §1

Neu5Ac(a2-6)Gal(b1-4)Glc = target: Neu5Ac(a2-6)Gal(b1-4)Glc
How it was run: as §1

[25] = target: Neu5Ac(a2-8)Neu5Ac(a2-3)Gal(b1-3)GalNAc(b1-4)[Neu5Ac(a2-3)]Gal(b1-4)Glc
How it was run: as §1

[26] = target: Neu5Ac(a2-8)Neu5Ac(a2-8)Neu5Ac(a2-8)Neu5Ac(a2-8)Neu5Ac
How it was run: as §1

[27] = target: Xyl(a1-6)Glc(b1-4)[Xyl(a1-6)]Glc(b1-4)[Xyl(a1-6)]Glc(b1-4)Glc
How it was run: as §1

B1: CVN (Nostoc ellipsosporum), P81180 (protein)
chain: LGKFSQTCYNSAIQGSVLTSTCERTNGGYNTSSIDLNSVIENVDGSLKWQPSNFIETCRNTQLAGSSELAAECKTRAQQFVSTKINLDDHIANIDGTLKYE
glycan array binding signal (z-score) [1]: -0.305
glycan array binding signal (z-score) [2]: -0.302
glycan array binding signal (z-score) [3]: -0.284
glycan array binding signal (z-score) [4]: 0.537
glycan array binding signal (z-score) [5]: -0.246
glycan array binding signal (z-score) [6]: -0.237
glycan array binding signal (z-score) (Neu5Gc(a2-6)GalNAc): -0.308
glycan array binding signal (z-score) [7]: -0.306

B2: CLECSF8 (Mus musculus), Q9Z2H6 (protein)
chain: HYFLRWTRGSVVKLSDYHTRVTCIREEPQPGATGGTWTCCPVSWRAFQSNCYFPLNDNQTWHESERNCSGMSSHLVTINTEAEQNFVTQLLDKRFSYFLGLADENVEGQWQWVDKTPFNPHTVFWEKGESNDFMEEDCVVLVHVHEKWVWNDFPCHFEVRRICKLPGITFNWKPSK
glycan array binding signal (z-score) [8]: -0.424
glycan array binding signal (z-score) [9]: -0.424
glycan array binding signal (z-score) (Gal(b1-4)Glc): -0.424
glycan array binding signal (z-score) [10]: -0.424
glycan array binding signal (z-score) [11]: -0.424
glycan array binding signal (z-score) (Glc(a1-4)Glc): 0.06
glycan array binding signal (z-score) [12]: 3.29
glycan array binding signal (z-score) [13]: 1.5
glycan array binding signal (z-score) [14]: 3.5
glycan array binding signal (z-score) [15]: -0.424
glycan array binding signal (z-score) [16]: -0.424
glycan array binding signal (z-score) [17]: 1.74
glycan array binding signal (z-score) [18]: 0.136
glycan array binding signal (z-score) [19]: -0.424
glycan array binding signal (z-score) [20]: -0.424
glycan array binding signal (z-score) [21]: 4.16
glycan array binding signal (z-score) [22]: 0.312
glycan array binding signal (z-score) [23]: -0.424
glycan array binding signal (z-score) [24]: -0.424
glycan array binding signal (z-score) (Neu5Ac(a2-6)Gal(b1-4)Glc): -0.424
glycan array binding signal (z-score) [25]: 9.51
glycan array binding signal (z-score) [26]: 1.77
glycan array binding signal (z-score) [27]: 3.32
